96 compounds from ChEMBL document CHEMBL3988442, “University of Dundee, Small-Polar-MMV Screening Library” (2021) can be followed below.

The campaign covered roughly 48,000 compounds. About 13,000 (27%) showed an effect of 50% or more. The list shows a part of the results.

The subject of the assay is Wolbachia pipientis. The assay is described as follows: Anti-Wolbachia Cell-Based Screen. In kind it is functional. Further details: scale not given: in the data most compounds retested in dose-response had high values. The settings on record: 5 µM.
For `COCCNCc1cc2c(C)cc(C)cc2n2c(=O)n(C)nc12`, the “Percent Effect” value was found to be 88.13%.
Consider `CS(=O)(=O)CCC(=O)Nc1cnn(-c2ccccc2Cl)c1`, for which the “Percent Effect” value is given as 3.918%.
With `CN(C)CCN1C(=O)C[C@@H]2[C@@H]1CCN2S(=O)(=O)c1ccccc1.O=C(O)C(F)(F)F` the figure was -18.17%.
As to `CN(Cc1ccccc1)CC(O)Cn1cnc2ccsc2c1=O` (stereo unspecified), the “Percent Effect” value amounted to -0.02665%.
For `Cc1ccc2nc(-c3cnc(N)nc3)c(C)c(C(=O)N(C)C)c2c1` the value was 2.177%; for `CC(C)N(Cc1ccccc1)Cc1csc(-c2ncccn2)n1`, -35.25%; for `CN(Cc1ccc(-n2cccn2)cc1)Cc1ncc[nH]1`, -13.82%.
With `Cc1nc(CN2CCCN(CC(=O)Nc3cccnc3)CC2)no1` the figure was -4.253%.
With `COc1cccc(CNC(=O)CCC2=Nc3ccccc3S(=O)(=O)N2)c1` the figure was 114.6%; with `Cl.Cl.O=C(CN1CCN(CC(O)C2CC2)CC1)NCc1ccccc1` (stereo unspecified), 118.5%; with `COc1cccc(CN2CCCCC2CN2CCOCC2)c1F` (stereo unspecified), 24.12%.
On to `Cn1cc(CN2CCC(F)(F)C3(CCN(c4ccccn4)C3)C2)cn1.O=C(O)C(F)(F)F.O=C(O)C(F)(F)F` (stereo unspecified), for which the “Percent Effect” value is on record as 97.58%.
With `COc1ccccc1C(=O)N1CC(=O)N(CC2CC2)CC(O)C1` (stereo unspecified) the figure was 108.3%; with `CCc1nnc2n1CCN(Cc1csc(NC(C)=O)n1)C2`, 125.2%; with `CSC1(CNC(=O)c2ccn(-c3ccccc3F)n2)CCOCC1`, -3.806%.
For `CC1(C)Cc2c(cnn2-c2ccccc2)C(NC2CCSCC2)C1` (stereo unspecified), the “Percent Effect” value is reported as 2.86%.
Take `O=C(O)c1ccccc1-c1ccc(CN2CCCC(O)C2)cc1` (stereo unspecified): the “Percent Effect” value is 104.1%.
Regarding `O=C(O)C(F)(F)F.O=S(=O)(C1CC1)N1CCC[C@]2(C[C@@H](Oc3ccccn3)CO2)C1`, the “Percent Effect” value worked out at 2.781%.
On to `OCc1cc(C2CCCN2c2ncccn2)n[nH]1` (stereo unspecified), for which the “Percent Effect” value was found to be 112%.
With `COc1ccc(CN2CC(O)CN(C(=O)CC(C)C)CC2=O)cc1` (stereo unspecified) the figure was 135.2%; with `CCn1c(Cn2cncn2)nnc1C1CCN(Cc2ccc(C)o2)CC1`, -1.569%.
With `CSCCC(O)C(=O)N1CCN(Cc2cccc(Cl)c2)CC1` (stereo unspecified) the figure was 8.238%.
`CN(C)c1cccc(C(=O)NCC(O)c2cccs2)c1` (stereo unspecified): the “Percent Effect” value is -6.039%.
As for `CC(C)N1CCCc2sc(C(=O)NC3CC3)nc21`, the “Percent Effect” value was -0.2474%.
With `Cc1ccc(NCc2cn3c(n2)CN(Cc2ccoc2)CC3)nn1.O=C(O)C(F)(F)F.O=C(O)C(F)(F)F` the figure was 8.385%; with `Cc1nc(C2CCCN(c3ncc(Br)cn3)C2)no1` (stereo unspecified), -7.201%.
As to `CN(C)C(=O)CO[C@H]1CN(Cc2cccc(F)c2)[C@@H]2CCCO[C@H]12.O=C(O)C(F)(F)F`, the “Percent Effect” value is 5.103%.
For `Cc1ccc(C(=O)N2CCc3c(CNS(C)(=O)=O)cncc3C2)o1.Cl` the value was -12.96%.
As to `CC(=O)N[C@@H]1CN(C(=O)c2ccncc2)C[C@H]1c1ccc(C)cc1`, the “Percent Effect” value is recorded as -2.552%.
Regarding `CCc1nc(CN(C)Cc2ncc(-c3cccs3)o2)cs1`, the “Percent Effect” value worked out at -9.321%.
Take `O=c1[nH]c(N2CCCCC2)nc2nccc(-c3ccc4c(c3)OCO4)c12`: the “Percent Effect” value is listed as 81.44%.
For `CN1CCN(c2ccc3ccc(C(=O)N4CCCCO4)cn23)CC1.O=C(O)C(F)(F)F` the value was -14.14%; for `CN(CC(O)C1CC1)C(=O)Nc1ccc(F)c(-n2cccc2)c1` (stereo unspecified), 2.69%; for `COCC1COCCC12CCN(Cc1nccs1)CC2.O=C(O)C(F)(F)F` (stereo unspecified), 97.2%.
Take `Cc1ccc(OCCN(C)C(C)c2cccc(S(N)(=O)=O)c2)cc1` (stereo unspecified): the “Percent Effect” value stood at 121.8%.
With `Cc1ncc2c(n1)CN(CC(=O)Nc1nncs1)CC2` the figure was 10.92%; with `CC(=O)N1CCCC1c1cc(N2CCN(CC(C)(C)C)CC2)cc(C)n1` (stereo unspecified), 123.3%.
As for `COc1ccc(C(C)N(C)Cc2c(C3CC3)[nH]c3ncccc23)cc1.Cl` (stereo unspecified), the “Percent Effect” value turned out to be 91.7%.
Consider `CC(C)C1CN(C(=O)c2cc(F)cc3[nH]cnc23)CCS1` (stereo unspecified), for which the “Percent Effect” value was found to be 102.4%.
`FC(F)c1nnc2ccc(N3CCC4(CCOC4)C3)nn12` (stereo unspecified): the “Percent Effect” value is -11.38%.
With `O=C(Cc1cn2ccsc2n1)N1CCCC(n2cncn2)C1` (stereo unspecified) the figure was -11.33%.
For `CS(=O)(=O)c1cccc(S(=O)(=O)NCCCN2CCNC(=O)C2)c1` the value was 4.336%.
For `COc1ccc(Cl)cc1NCC(=O)N(Cc1ccncc1)C1CC1` the value was 10.17%; for `CCCN1CCN(C(=O)c2cc3ccccc3cn2)[C@H]2CS(=O)(=O)C[C@H]21`, 0.5207%.
On to `Cc1n[nH]c(=O)c2c(NC(=O)CN3CCOCC3)oc(C)c12`, for which the “Percent Effect” value is 3.045%.
Turning to `CC(C)(C)c1nnc(NCC(=O)N2CCc3sccc3C2)s1`, the “Percent Effect” value was 0.7468%.
For `O=C(c1cccnc1O)N1CCOC(c2ccc(Cl)cc2)C1` (stereo unspecified) the value was -6.348%; for `CCC1CCCCN1C(=O)Cn1nc(-c2ccc(C)o2)cc(N)c1=O` (stereo unspecified), 125.9%; for `CN(C)S(=O)(=O)N1CCC2(CCCN(Cc3ccc(F)cc3)C2=O)C1` (stereo unspecified), -3.561%.
Turning to `CC(C)CN1CCOC[C@H](Oc2ccc(S(C)(=O)=O)cc2)C1`, the “Percent Effect” value is 2.76%.
With `Cc1cc2[nH]c(=O)c(=O)[nH]c2cc1S(=O)(=O)NC1CCCCC1`, the “Percent Effect” value came to 114.9%.
On to `CCS(=O)(=O)N1CCC2(CC1)CC(OCC1CC1)CO2` (stereo unspecified), for which the “Percent Effect” value turned out to be -14.92%.
Turning to `CCC(=O)N1CCN(C(=O)Nc2cccc(C#N)c2)[C@H]2CS(=O)(=O)C[C@H]21`, the “Percent Effect” value is on record as -1.601%.
`Cc1cccc2c1OCCC2NCc1c(C)nn(C)c1N(C)C` (stereo unspecified): the “Percent Effect” value was -23.23%.
As for `COc1cccc(-c2cccc(-c3ccn(CC4COCCO4)n3)c2)n1` (stereo unspecified), the “Percent Effect” value is -14.19%.
Turning to `O=C(Nc1ccc(-n2cncn2)nc1)N(CC1CCOC1)C1CC1` (stereo unspecified), the “Percent Effect” value is 3.822%.
With `N#CC1(NC(=O)c2ccn(-c3ccccc3Cl)n2)CCSC1` (stereo unspecified) the figure was -6.951%.
Regarding `CCC(C)(CNC(=O)Nc1nncs1)N1CCOCC1` (stereo unspecified), the “Percent Effect” value is listed as -7.544%.
For the compound `CC(C)NC(=O)CC(C)NC(=O)N(C)Cc1cc(Cl)cn1C` (stereo unspecified), the “Percent Effect” value is -3.888%.
On to `Fc1cnc(N2CC[C@@H](N3CCOCC3)[C@@H]2Cc2ccncc2)nc1.O=C(O)C(F)(F)F.O=C(O)C(F)(F)F`, for which the “Percent Effect” value is given as -1.872%.
With `CCCc1cc(N2CCCCC2Cn2cc(C)cn2)n2ncnc2n1` (stereo unspecified) the figure was -0.9521%; with `CCS(=O)(=O)N1CCOC2(CCCN(c3cnccn3)C2)C1.O=C(O)C(F)(F)F` (stereo unspecified), -12.03%; with `Cc1cccc(CO[C@H]2CN(c3nnc(C)s3)[C@@H]3CCCO[C@H]23)n1.O=C(O)C(F)(F)F.O=C(O)C(F)(F)F`, -4.881%.
Regarding `Cc1ccccc1N1CCN(C(=O)c2ncc(F)cc2F)C(C)C1` (stereo unspecified), the “Percent Effect” value stood at 9.425%.
On to `O=C(O)C(F)(F)F.c1cnc(N2CCO[C@H]3CN(CC4CCOC4)C[C@H]32)cn1` (stereo partly specified), for which the “Percent Effect” value is recorded as 122.8%.
With `Cc1nc([C@H]2C[C@@H]3CCN(Cc4ccc5c(c4)OCO5)C[C@H]3O2)no1` the figure was -27.54%.
As for `CCc1nn(C)c(Cl)c1CN1C[C@@H](NC(=O)N(C)C)[C@H](C(C)C)C1`, the “Percent Effect” value is given as 3.461%.
Regarding `Cc1c(C(=O)N(C)CC(F)(F)F)nnn1-c1ccccc1Cl`, the “Percent Effect” value is recorded as -1.465%.
In the case of `COc1ccccc1CN1CC(O)CN(C(=O)OCC(C)C)CC1=O` (stereo unspecified), the “Percent Effect” value is on record as 126.7%.
With `Cc1nc2c(c(NC3CC3)n1)CCN(C(=O)C1(C#N)CC1)CC2` the figure was -9.329%.
With `CN(C)CCn1c2c(ccc1=O)CCN(C(=O)c1cccs1)CC2.O=C(O)C(F)(F)F`, the “Percent Effect” value was found to be 111.2%.
For `Cc1cc(C)c(CNC(=O)N2CCCN(C(=O)C(C)C)CC2)c(C)c1` the value was -1.6%; for `Cc1nc2c(c(N3CCC(O)(Cn4ccnc4)CC3)n1)CCNCC2`, -21.19%.
With `CC(C)CN1CC(c2nc(CCc3ccccc3)n[nH]2)CC1=O` (stereo unspecified) the figure was 6.531%; with `Cc1nc(S(=O)(=O)N2CCc3[nH]nc(CCC(C)C)c3C2)cn1C`, 14.04%; with `CCCc1nc(CN(CC)C(=O)c2ccc3[nH]cnc3c2)no1`, -17.17%.
Regarding `Cc1cc(F)ccc1S(=O)(=O)N1CCN(C)Cc2ccccc21`, the “Percent Effect” value is recorded as -7.823%.
With `Cc1ncc(CN2CCN(C(=O)C3CCC3)[C@@H]3CS(=O)(=O)C[C@@H]32)cn1` the figure was 112.3%.
In the case of `Cc1nn(CCO)c(C)c1CNC1CCc2c(Cl)cccc21` (stereo unspecified), the “Percent Effect” value is reported as 9.566%.
For the compound `Cc1cc2ccncc2n1CC1(O)CCN(C(=O)c2ccncc2)CC1`, the “Percent Effect” value turned out to be 105.6%.
For `Cc1cccc(CN2CCN(C(=O)c3cccnc3O)CC2)c1` the value was -8.356%.
With `COc1ccsc1C(=O)NCCNc1ccccc1` the figure was -8.97%; with `COCC(=O)NCc1cc(=O)n2c(n1)CN(C)CCC2.O=C(O)C(F)(F)F`, 104.3%; with `Cc1oc(CN(C)C(=O)c2ccc(C(F)(F)F)cc2)cc1C(=O)O`, -14.62%.
Take `O=C(C1CC1)N1CC[C@H](c2nnc(Cc3c[nH]c4ccccc34)o2)C1`: the “Percent Effect” value is reported as -9.274%.
For `COc1cc(CNC2CCc3nc(C)nn3C2)cc2c1OCCO2` (stereo unspecified) the value was 2.484%; for `CN(C)C(=O)N1CCC2(CCCN(CCOc3ccccc3)C2)C1.O=C(O)C(F)(F)F` (stereo unspecified), 102.1%; for `CC(=O)N1CCOC(CCc2cc(-c3c(C)noc3C)ncn2)C1` (stereo unspecified), 154%.
As to `Cc1cc(CN2CCN(C(=O)c3sccc3C3CC3)CC2)no1`, the “Percent Effect” value came out at 143.4%.
With `CN1CCN(Cc2ccncc2)C(=O)C12CCN(Cc1ccsc1)CC2.O=C(O)C(F)(F)F.O=C(O)C(F)(F)F.O=C(O)C(F)(F)F`, the “Percent Effect” value turned out to be 58.8%.
Regarding `NC(=O)CN1CCCC1c1csc(Nc2cnccn2)n1` (stereo unspecified), the “Percent Effect” value is listed as 66.85%.
Regarding `COc1cccc(N2CCN(C(C(=O)O)c3ccc(OC)nc3)CC2)c1` (stereo unspecified), the “Percent Effect” value came to -2.782%.
For `CC(C)N1CCCn2nc(C(=O)NCCc3ccccn3)cc2C1` the value was -11.55%; for `CC(=O)N1CCN(C(=O)Cc2cnc(-c3c(Cl)cccc3Cl)s2)CC1`, 110.1%.
With `COc1ccccc1CC(=O)N1CCC(NCc2c[nH]nc2C)CC1` the figure was 3.473%; with `Cc1nc(CN(C)S(=O)(=O)c2ccccc2C(F)(F)F)no1`, 2.399%.
